This note sets out measurements from PubChem BioAssay (EPA / NIEHS).

Inconclusive results are not listed. Calls of active or inactive are those of the source. The calls were made as follows, unless noted: active = hit-call score of the fitted dose curve at least 0.9, where 1 is the maximum; inactive = score below 0.9.

The target in assay [1] is human Peroxisome Proliferator-activated Receptor alpha (PPARa), PPARA (gene 5465) (UniProt Q07869). The experiment in a line: ATG_PPARa_TRANS: Attagene TRANS-FACTORIAL HepG2 Assay for human Peroxisome Proliferator-activated Receptor alpha (PPARa) (AID 2283001; active = hit-call score of the fitted dose curve at least 0.9, where 1 is the maximum;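 as to AC50: potency for gain of reporter signal over DMSO so agonist or activator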). Summed up:
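Cells (HepG2) are transfected with multiple reporter transcription units, exposed to chemical for 24 h, then total RNA is reverse-transcribed and amplified. Labelled products are quantified by capillary electrophoresis; induction is referenced to DMSO.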

The target in assay [2] is human Peroxisome Proliferator-activated Receptor delta (PPARd), PPARD (gene 5467) (UniProt Q03181). The experiment in a line: ATG_PPARd_TRANS: Attagene TRANS-FACTORIAL HepG2 Assay for human Peroxisome Proliferator-activated Receptor delta (PPARd) (AID 2283002; active = hit-call score of the fitted dose curve at least 0.9, where 1 is the maximum). Summed up: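 Measured quantity: GAL4-UAS reporter transcript induction in HepG2 after 24 h chemical dosing, with NR-Gal4 chimeras supplied by transient transfection. Detection by RT-PCR and capillary electrophoresis; upward fit against DMSO.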

Read-out in assay [3]: Intercellular Adhesion Molecule 1 (ICAM1), ICAM1 (gene 3383)
The experiment in a line: BSK_3C_ICAM1: BioMAP Diversity Plus: 3C Assay for Intercellular Adhesion Molecule 1 (ICAM1) Biomarker Activity (AID 2283003). Particulars: primary human endothelial cells (HUVEC); actives raise or lower the signal. Summed up:
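ELISA readout of ICAM1 in human umbilical vein endothelial cells in the 3C system, taken 24 h post-dose. Gain or loss of signal versus DMSO was fitted in both directions, with SRB total-protein staining run in parallel.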

Assay [4] is described as follows: BSK_3C_Proliferation: Cell Proliferation Assessment in the BioMAP Diversity Plus: 3C Assay (AID 2283006).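 As to AC50: potency may reflect either rise or fall in cell number versus DMSO.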 Particulars: primary human endothelial cells (HUVEC). Summed up: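 Proliferation as total protein: sulforhodamine B (0.1%) stain of TCA-fixed subconfluent human umbilical vein endothelial cells, absorbance 560 nm, 48 h after dosing. Activity fitted in both directions against DMSO baseline.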

Assay [5] addresses Peroxisome proliferator-activated receptor gamma (Homo sapiens) (UniProt P37231). As to the kind of experiment: ATG_PPARg_TRANS: Attagene TRANS-FACTORIAL HepG2 Assay for human Peroxisome Proliferator-activated Receptor-gamma (PPARg) (AID 2283007; active = hit-call score of the fitted dose curve at least 0.9, where 1 is the maximum). Summed up: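 After 24 h of chemical exposure, transfected HepG2 cells carrying PPARγ-Gal4 chimera reporter constructs are lysed for RNA. Reporter transcripts are measured by RT-PCR and capillary electrophoresis with fluorescent labelling, and gain of signal is fitted versus DMSO.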

For assay [6], the target named is Nuclear receptor subfamily 1 group I member 2 (Homo sapiens) (UniProt O75469). The experiment in a line: ATG_PXR_TRANS: Attagene TRANS-FACTORIAL HepG2 Assay for human Pregnane X Receptor (PXR) (AID 2283008; active = hit-call score of the fitted dose curve at least 0.9, where 1 is the maximum). Summed up: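 HepG2 transfected (FuGene 6) with GAL4-UAS reporter units + PXR-Gal4 chimera; dosed 24 h. Total RNA → oligo(dT) RT → PCR → 6-FAM primer extension → HpaI cut → CE. Gain-of-signal vs DMSO.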

Assay [7] deals with human RAR-related Orphan Receptor gamma (RORg), RORC (gene 6097) (UniProt P51449). The experiment in a line: ATG_RORg_TRANS: Attagene TRANS-FACTORIAL HepG2 Assay for human RAR-related Orphan Receptor gamma (RORg) (AID 2283011; active = hit-call score of the fitted dose curve at least 0.9, where 1 is the maximum). Summed up: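 HepG2 cells transiently transfected with GAL4-UAS reporter units and chimeric RORg-Gal4 construct; after 24 h chemical exposure, reporter mRNA measured by RT-PCR with fluorescent capillary electrophoresis, gain of signal fitted against DMSO.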

In assay [8] the target is human Retinoid X Receptor beta (RXRb), RXRB (gene 6257) (UniProt P28702). The experiment in a line: ATG_RXRb_TRANS: Attagene TRANS-FACTORIAL HepG2 Assay for human Retinoid X Receptor beta (RXRb) (AID 2283013; active = hit-call score of the fitted dose curve at least 0.9, where 1 is the maximum). Summed up:
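Readout is reporter transcript induction after 24 h dosing. It is measured by RT-PCR of total RNA followed by fluorescent capillary electrophoresis. HepG2 liver cells carry transfected multiple reporter units driven by an exogenous RXRb-Gal4 fusion; activity is relative to DMSO.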

Assay [9] concerns the target human Thyroid Receptor alpha (THRa1), THRA (gene 7067) (UniProt P10827). The experiment in a line: ATG_THRa1_TRANS: Attagene TRANS-FACTORIAL HepG2 Assay for human Thyroid Receptor alpha (THRa1) (AID 2283014; active = hit-call score of the fitted dose curve at least 0.9, where 1 is the maximum). Summed up: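 HepG2 cells transiently transfected with chimeric NR-Gal4 and GAL4-UAS reporter units, dosed 24 h. Reporter mRNA quantified by RT-PCR, fluorescent labeling, HpaI digestion and capillary electrophoresis; gain-of-signal fit versus DMSO.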

Read-out in assay [10]: E-selectin (Homo sapiens) (UniProt P16581)
The experiment in a line: BSK_3C_Eselectin: BioMAP Diversity Plus: 3C Assay for Eselectin Biomarker Activity (AID 2283015).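 As to outcome: cell surface E-selectin protein quantified by ELISA 24 h after dosing.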 Particulars: primary human endothelial cells (HUVEC); actives raise or lower the signal. Summed up:
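Primary human umbilical vein endothelial cells (3C system), read 24 h after compound addition; E-selectin measured by ELISA. Bidirectional curve fitting against DMSO baseline; cytotoxicity by parallel SRB total-protein staining.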

Read-out in assay [11]: Interleukin-1 alpha (IL1a), IL1A (gene 3552)
The experiment in a line: BSK_BE3C_IL1a: BioMAP Diversity Plus: BE3C Assay for Interleukin-1 alpha (IL1a) Biomarker Activity (AID 2283016). As to conditions: primary human bronchial epithelial cells; actives raise or lower the signal. Summed up:
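IL-1a measured by ELISA after 24 h treatment of human primary bronchial epithelial cells, with gain or loss of signal fitted versus DMSO. Parallel cultures stained with SRB gauge overt cytotoxicity.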

Read-out in assay [12]: Monocyte Chemoattractant Protein-1 (MCP1), CCL2 (gene 6347)
As to the kind of experiment: BSK_3C_MCP1: BioMAP Diversity Plus: 3C Assay for Monocyte Chemoattractant Protein-1 (MCP1) Biomarker Activity (AID 2283017). As to conditions: primary human endothelial cells (HUVEC); actives raise or lower the signal. Summed up: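 Human umbilical vein endothelial cells (3C system) exposed to chemicals for 24 h; MCP-1 quantified by ELISA against the DMSO baseline with bidirectional fitting, and parallel SRB staining used to assess cytotoxicity.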

Read-out in assay [13]: Monocyte Chemoattractant Protein-1 (MCP1), CCL2 (gene 6347)
The experiment in a line: BSK_4H_MCP1: BioMAP Diversity Plus: 4H Assay for Monocyte Chemoattractant Protein-1 (MCP1) Biomarker Activity (AID 2283018). As to conditions: primary human endothelial cells (HUVEC); actives raise or lower the signal. Summed up: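 ELISA of MCP-1 (CCL2) 24 h after chemical dosing of HUVEC in the BioMAP 4H system. Gain or loss versus DMSO fitted; parallel SRB staining (560 nm) tracked overt cytotoxicity.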

Read-out in assay [14]: Human Leukocyte Antigen - DR isotype (HLADR), HLA-DRA (gene 3122)
The experiment in a line: BSK_3C_HLADR: BioMAP Diversity Plus: 3C Assay for Human Leukocyte Antigen - DR isotype (HLADR) Biomarker Activity (AID 2283019).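 As to outcome: ELISA of cell-surface HLA-DR on HUVEC 24 h after dosing.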 As to conditions: primary human endothelial cells (HUVEC); actives raise or lower the signal. Summed up:
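HUVEC monoculture, HLA-DR measured by ELISA 24 h after chemical dosing. Fitted bidirectionally against DMSO baseline; parallel SRB staining assessed cytotoxicity, with 3C proliferation read by SRB at 48 h.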

Read-out in assay [15]: Interleukin-8 (IL8), CXCL8 (gene 3576)
The experiment in a line: BSK_3C_IL8: BioMAP Diversity Plus: 3C Assay for Interleukin-8 (IL8) Biomarker Activity (AID 2283020). As to conditions: primary human endothelial cells (HUVEC); actives raise or lower the signal. Summed up: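 IL-8 was measured by ELISA in HUVEC cultures 24 h after chemical dosing, with gain or loss of signal fitted relative to DMSO. Parallel SRB total-protein staining tracked overt cytotoxicity.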

Read-out in assay [16]: Monokine induced gamma interferon (MIG), CXCL9 (gene 4283)
The experiment in a line: BSK_3C_MIG: BioMAP Diversity Plus: 3C Assay for Monokine induced gamma interferon (MIG) Biomarker Activity (AID 2283021).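 As to AC50: MIG protein level measured by immunoassay in the treated endothelial cultures.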 Particulars: primary human endothelial cells (HUVEC); actives raise or lower the signal. Summed up:
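ELISA measurement of MIG in human umbilical vein endothelial cells 24 h after treatment. Cytotoxicity tracked by SRB staining in parallel cultures; gain or loss of signal fitted relative to DMSO.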

The target in assay [17] is human Retinoic Acid Receptor beta (RARb), RARB (gene 5915) (UniProt P10826). As to the kind of experiment: ATG_RARb_TRANS: Attagene TRANS-FACTORIAL HepG2 Assay for human Retinoic Acid Receptor beta (AID 2283004; active = hit-call score of the fitted dose curve at least 0.9, where 1 is the maximum). Summed up: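 HepG2 cells were transiently transfected with GAL4-UAS reporter units that report activity of exogenous chimeric NR-Gal4 proteins, then exposed to compound for 24 h. Reporter mRNA was quantified by RT-PCR with capillary electrophoresis fluorescence, as gain of signal over DMSO.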

Assay [18] concerns the target Retinoic acid receptor alpha (Homo sapiens) (UniProt P10276). As to the kind of experiment: ATG_RARa_TRANS: Attagene TRANS-FACTORIAL HepG2 Assay for human Retinoic Acid Receptor alpha (RARa) (AID 2283005; active = hit-call score of the fitted dose curve at least 0.9, where 1 is the maximum). Summed up:
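HepG2 cells transiently transfected with multiple reporter units expressing chimeric RARα-GAL4 fusion, with GAL4-UAS-driven reporters. After 24 h compound exposure, reporter mRNA induction quantified by RT-PCR and capillary electrophoresis with fluorescent labeling; gain-of-signal fitted relative to DMSO control.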

Assay [19] has as its target human RAR-related Orphan Receptor beta (RORb), RORB (gene 6096) (UniProt Q92753). The experiment in a line: ATG_RORb_TRANS: Attagene TRANS-FACTORIAL HepG2 Assay for human RAR-related Orphan Receptor beta (RORb) (AID 2283010; active = hit-call score of the fitted dose curve at least 0.9, where 1 is the maximum). Summed up: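 Read-out is reporter mRNA induction, quantified by RT-PCR with fluorescent capillary electrophoresis, 24 h post-dose in transiently transfected HepG2 expressing exogenous NR-Gal4 chimera. Activity fitted upward versus DMSO.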

In assay [20] the target is Retinoic acid receptor RXR-alpha (Homo sapiens) (UniProt P19793). The experiment in a line: ATG_RXRa_TRANS: Attagene TRANS-FACTORIAL HepG2 Assay for human Retinoid X Receptor alpha (RXRa) (AID 2283012; active = hit-call score of the fitted dose curve at least 0.9, where 1 is the maximum). Summed up:
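TRANS format reporting activity of exogenous RXRa-Gal4 chimera in transiently transfected HepG2, 24 h exposure. Reporter transcripts quantified by RT-PCR with capillary electrophoresis, with gain of signal scored relative to DMSO.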

As usually defined, the AC50 is the midpoint of the concentration-response curve, whichever way the signal moves.

Sequence of Peroxisome proliferator-activated receptor gamma (Homo sapiens) (P37231 whole entry, looked up, the tested form may be a part): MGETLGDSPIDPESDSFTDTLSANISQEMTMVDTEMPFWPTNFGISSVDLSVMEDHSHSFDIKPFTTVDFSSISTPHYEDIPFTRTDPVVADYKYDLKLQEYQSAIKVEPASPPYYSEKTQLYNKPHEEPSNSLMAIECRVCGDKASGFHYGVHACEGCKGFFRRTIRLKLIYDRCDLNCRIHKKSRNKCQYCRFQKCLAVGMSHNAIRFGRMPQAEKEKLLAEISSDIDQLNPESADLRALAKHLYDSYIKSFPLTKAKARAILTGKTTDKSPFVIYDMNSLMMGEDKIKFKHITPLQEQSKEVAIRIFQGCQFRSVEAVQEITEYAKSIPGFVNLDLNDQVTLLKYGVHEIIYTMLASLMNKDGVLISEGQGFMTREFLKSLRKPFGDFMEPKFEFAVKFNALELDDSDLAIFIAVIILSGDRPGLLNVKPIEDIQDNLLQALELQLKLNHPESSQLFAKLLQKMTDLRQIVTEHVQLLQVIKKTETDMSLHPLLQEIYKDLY
Sequence of Nuclear receptor subfamily 1 group I member 2 (Homo sapiens) (O75469 whole entry, looked up, the tested form may be a part): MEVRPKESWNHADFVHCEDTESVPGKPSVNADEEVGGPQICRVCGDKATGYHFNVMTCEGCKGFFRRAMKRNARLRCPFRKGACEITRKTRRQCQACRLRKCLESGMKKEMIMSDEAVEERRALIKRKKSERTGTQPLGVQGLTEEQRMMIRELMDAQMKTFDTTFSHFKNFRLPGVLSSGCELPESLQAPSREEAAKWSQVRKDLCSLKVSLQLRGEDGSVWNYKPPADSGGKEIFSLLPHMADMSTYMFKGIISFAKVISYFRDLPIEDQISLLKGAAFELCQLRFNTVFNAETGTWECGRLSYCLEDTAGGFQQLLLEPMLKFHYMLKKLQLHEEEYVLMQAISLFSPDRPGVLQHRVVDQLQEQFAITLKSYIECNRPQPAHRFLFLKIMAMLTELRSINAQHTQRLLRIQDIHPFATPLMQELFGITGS
Sequence of human Thyroid Receptor alpha (THRa1), THRA (gene 7067) (P10827 whole entry, looked up, the tested form may be a part): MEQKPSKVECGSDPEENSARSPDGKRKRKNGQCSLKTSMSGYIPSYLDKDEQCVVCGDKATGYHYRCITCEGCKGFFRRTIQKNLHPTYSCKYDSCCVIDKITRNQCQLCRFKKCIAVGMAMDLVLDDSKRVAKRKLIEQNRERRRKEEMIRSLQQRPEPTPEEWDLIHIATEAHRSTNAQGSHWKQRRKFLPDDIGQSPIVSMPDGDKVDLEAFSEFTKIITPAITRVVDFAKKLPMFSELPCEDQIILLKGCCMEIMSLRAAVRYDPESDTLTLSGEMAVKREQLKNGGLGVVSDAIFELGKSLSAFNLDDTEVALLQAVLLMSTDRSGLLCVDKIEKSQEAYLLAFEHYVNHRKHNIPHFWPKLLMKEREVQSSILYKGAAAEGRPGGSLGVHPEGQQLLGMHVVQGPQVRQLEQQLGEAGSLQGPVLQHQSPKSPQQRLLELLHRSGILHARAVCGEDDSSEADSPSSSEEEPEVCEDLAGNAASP
Sequence of human Retinoic Acid Receptor beta (RARb), RARB (gene 5915) (P10826 whole entry, looked up, the tested form may be a part): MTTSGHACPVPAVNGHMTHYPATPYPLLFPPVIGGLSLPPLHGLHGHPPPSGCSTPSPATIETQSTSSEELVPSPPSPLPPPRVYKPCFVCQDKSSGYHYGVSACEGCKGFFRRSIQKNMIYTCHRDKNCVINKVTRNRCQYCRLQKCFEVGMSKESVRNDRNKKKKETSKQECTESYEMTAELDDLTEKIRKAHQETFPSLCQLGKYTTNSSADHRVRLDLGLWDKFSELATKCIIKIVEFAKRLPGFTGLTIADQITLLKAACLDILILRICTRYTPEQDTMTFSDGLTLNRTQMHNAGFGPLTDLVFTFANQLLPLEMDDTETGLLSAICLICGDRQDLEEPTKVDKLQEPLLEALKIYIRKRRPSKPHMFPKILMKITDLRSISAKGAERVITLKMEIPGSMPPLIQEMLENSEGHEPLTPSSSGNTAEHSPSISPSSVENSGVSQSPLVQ
Sequence of human Peroxisome Proliferator-activated Receptor delta (PPARd), PPARD (gene 5467) (Q03181 whole entry, looked up, the tested form may be a part): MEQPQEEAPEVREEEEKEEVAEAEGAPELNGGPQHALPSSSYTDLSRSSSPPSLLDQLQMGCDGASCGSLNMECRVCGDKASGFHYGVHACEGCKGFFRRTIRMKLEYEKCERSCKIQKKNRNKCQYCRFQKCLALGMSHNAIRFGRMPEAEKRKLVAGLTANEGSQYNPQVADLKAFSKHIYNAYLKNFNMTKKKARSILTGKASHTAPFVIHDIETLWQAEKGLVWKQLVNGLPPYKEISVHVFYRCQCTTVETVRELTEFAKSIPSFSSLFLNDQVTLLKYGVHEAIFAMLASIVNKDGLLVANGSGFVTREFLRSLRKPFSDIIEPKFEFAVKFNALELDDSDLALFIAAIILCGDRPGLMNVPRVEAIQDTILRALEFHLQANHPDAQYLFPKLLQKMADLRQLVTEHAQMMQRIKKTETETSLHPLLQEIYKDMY
Sequence of human RAR-related Orphan Receptor gamma (RORg), RORC (gene 6097) (P51449 whole entry, looked up, the tested form may be a part): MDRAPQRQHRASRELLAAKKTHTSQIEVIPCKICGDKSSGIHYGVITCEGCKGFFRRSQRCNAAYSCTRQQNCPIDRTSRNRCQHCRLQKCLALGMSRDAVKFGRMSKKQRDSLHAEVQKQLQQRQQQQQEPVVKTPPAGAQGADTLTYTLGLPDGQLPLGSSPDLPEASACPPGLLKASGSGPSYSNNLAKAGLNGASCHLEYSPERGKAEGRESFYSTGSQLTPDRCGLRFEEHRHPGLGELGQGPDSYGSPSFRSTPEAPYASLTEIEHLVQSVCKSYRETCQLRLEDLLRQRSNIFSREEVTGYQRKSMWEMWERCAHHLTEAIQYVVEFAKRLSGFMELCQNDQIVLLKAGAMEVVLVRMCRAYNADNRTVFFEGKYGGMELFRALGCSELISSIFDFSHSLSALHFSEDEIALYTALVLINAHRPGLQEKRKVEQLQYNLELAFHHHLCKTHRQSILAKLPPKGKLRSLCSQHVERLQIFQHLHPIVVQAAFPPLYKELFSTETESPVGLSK
Sequence of human Peroxisome Proliferator-activated Receptor alpha (PPARa), PPARA (gene 5465) (Q07869 whole entry, looked up): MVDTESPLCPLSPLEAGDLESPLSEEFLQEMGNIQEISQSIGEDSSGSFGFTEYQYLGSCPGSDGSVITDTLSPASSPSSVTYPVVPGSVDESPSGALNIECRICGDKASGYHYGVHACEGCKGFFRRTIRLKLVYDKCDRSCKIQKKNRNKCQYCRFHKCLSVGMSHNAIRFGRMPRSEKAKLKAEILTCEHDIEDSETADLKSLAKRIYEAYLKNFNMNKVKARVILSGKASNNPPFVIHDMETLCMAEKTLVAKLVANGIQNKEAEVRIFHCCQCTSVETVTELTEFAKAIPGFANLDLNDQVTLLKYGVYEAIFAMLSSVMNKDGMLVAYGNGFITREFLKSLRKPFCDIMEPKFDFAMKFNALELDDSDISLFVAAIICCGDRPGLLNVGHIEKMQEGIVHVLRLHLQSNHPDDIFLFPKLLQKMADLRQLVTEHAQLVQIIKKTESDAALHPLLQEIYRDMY
Sequence of E-selectin (Homo sapiens) (P16581 whole entry, looked up): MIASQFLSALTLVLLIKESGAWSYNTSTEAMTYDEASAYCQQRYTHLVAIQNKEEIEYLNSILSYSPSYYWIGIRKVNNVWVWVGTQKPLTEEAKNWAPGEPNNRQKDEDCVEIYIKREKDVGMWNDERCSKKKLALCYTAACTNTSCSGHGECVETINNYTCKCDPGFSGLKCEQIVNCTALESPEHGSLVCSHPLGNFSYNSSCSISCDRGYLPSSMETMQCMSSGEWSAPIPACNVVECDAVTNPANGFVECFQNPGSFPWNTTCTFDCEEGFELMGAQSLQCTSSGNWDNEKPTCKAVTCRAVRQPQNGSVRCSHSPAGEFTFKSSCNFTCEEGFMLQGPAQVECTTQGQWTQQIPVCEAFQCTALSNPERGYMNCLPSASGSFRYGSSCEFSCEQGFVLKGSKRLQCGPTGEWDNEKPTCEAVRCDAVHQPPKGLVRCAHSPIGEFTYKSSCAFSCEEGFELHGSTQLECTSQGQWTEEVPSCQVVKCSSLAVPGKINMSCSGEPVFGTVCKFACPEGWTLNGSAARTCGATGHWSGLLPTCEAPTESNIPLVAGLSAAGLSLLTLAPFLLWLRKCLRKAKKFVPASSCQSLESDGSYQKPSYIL
Sequence of human Retinoid X Receptor beta (RXRb), RXRB (gene 6257) (P28702 whole entry, looked up, the tested form may be a part): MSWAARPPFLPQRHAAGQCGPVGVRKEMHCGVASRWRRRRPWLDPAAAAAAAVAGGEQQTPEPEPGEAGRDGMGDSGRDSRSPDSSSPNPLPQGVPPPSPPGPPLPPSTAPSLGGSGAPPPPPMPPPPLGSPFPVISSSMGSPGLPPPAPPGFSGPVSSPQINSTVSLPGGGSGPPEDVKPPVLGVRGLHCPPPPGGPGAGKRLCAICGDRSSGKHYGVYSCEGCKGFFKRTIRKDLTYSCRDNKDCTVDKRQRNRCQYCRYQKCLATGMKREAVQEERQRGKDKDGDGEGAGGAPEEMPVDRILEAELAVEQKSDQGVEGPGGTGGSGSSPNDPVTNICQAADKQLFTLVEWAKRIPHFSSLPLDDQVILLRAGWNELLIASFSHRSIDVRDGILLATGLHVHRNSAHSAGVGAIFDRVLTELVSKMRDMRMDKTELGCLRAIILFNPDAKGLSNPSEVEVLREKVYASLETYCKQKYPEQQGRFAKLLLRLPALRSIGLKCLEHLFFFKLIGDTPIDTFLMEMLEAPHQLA
Sequence of Retinoic acid receptor alpha (Homo sapiens) (P10276 whole entry, looked up, the tested form may be a part): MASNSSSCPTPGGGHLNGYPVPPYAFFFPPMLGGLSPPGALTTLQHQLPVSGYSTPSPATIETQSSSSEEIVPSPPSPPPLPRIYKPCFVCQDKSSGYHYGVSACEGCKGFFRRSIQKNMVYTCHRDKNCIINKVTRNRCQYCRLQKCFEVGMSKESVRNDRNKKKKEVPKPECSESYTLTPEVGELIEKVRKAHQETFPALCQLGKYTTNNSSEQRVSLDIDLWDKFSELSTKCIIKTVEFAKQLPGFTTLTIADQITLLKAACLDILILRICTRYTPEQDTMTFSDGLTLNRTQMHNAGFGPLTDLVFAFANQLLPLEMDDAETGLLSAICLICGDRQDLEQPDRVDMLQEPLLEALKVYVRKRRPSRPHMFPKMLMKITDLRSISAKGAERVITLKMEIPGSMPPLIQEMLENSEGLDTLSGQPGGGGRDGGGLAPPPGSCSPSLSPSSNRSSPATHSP

For the compound `NCc1cccc(C2CCN(C(=O)c3ccc(C#Cc4ccccc4F)o3)CC2)c1`, the AC50 in [1] was 0.909 µM (active); in assay [3], 30.1 µM (active); in assay [4], 8.67 µM (active); in assay [5] it was 1.33 µM (active); in assay [6], 8.45 µM (active); in assay [10], 35.6 µM (active). In addition, the half-maximal activity concentration (AC50) in [11] was 15 µM (active); in assay [12] it was 20.8 µM (active); in assay [13], 20 µM (active); in [14], 11.3 µM (active); in [15], 23.1 µM (active); in [16], 36.2 µM (active). The compound was classed as inactive in assay [2], in [7], in assay [8] and in [9].

As for `Cc1ncc(CO)c(CO)c1O`, the result in assay [1], in assay [2], in assay [3], in [4], in [5] and in [6] was inactive. Further, the outcome in [7], in assay [8], in assay [10], in assay [11], in assay [12] and in [13] was inactive. The outcome in [14], in assay [15] and in assay [16] was inactive.

Turning to `c1ccc(C[n+]2cccc3ccccc32)cc1`, the call in assay [1], in [2], in assay [3], in assay [4], in [5] and in [6] was inactive. For the same compound, the compound was called inactive in [8], in [9], in assay [10], in [11], in [12] and in [13]. For the same compound, the outcome in assay [14], in assay [15] and in [16] was inactive.

For `CCCCCCCCOc1ccc(C(=O)c2ccccc2)c(O)c1`, the call in assay [1], in assay [2], in assay [3], in assay [17], in [18] and in assay [5] was inactive. Further, the outcome in assay [6], in assay [19], in [9], in assay [10], in assay [11] and in assay [12] was inactive. The result in [13], in assay [15] and in assay [16] was inactive. Also, the AC50 in [4] is 30.1 µM (active); in [14], 24.7 µM (active).

Consider `CC(C)(C)c1cc(/C=C2\SC(N)=NC2=O)cc(C(C)(C)C)c1O`, for which the compound was classed as inactive in assay [1], in assay [2], in assay [17], in assay [18], in [8] and in [11]. The AC50 in [3] was 31.7 µM (active); in assay [4], 13.4 µM (active); in assay [5] it was 6.79 µM (active); in [6] it was 4.17 µM (active); in assay [10] it was 29.3 µM (active); in assay [12] it was 30.6 µM (active). Moreover, the AC50 was 20 µM (active) in assay [13], 27.5 µM (active) in assay [14], 30.1 µM (active) in [15] and 37.1 µM (active) in [16].

As for `Clc1cc(Cl)c2c(c1)N=C1CCCCCN1C2`, the outcome in assay [1], in [2], in [3], in [17], in [4] and in assay [7] was inactive. For the same compound, the compound was called inactive in assay [20], in assay [10], in [11], in [12], in assay [13] and in assay [14]. In addition, the result in assay [15] and in [16] was inactive. The AC50 is 16.1 µM (active) in [5] and 20.2 µM (active) in assay [6].

Turning to `COCC(C)OCC(C)OCC(C)O` (centres undefined), the compound was called inactive in assay [1], in assay [2], in [3], in assay [4], in assay [6] and in assay [8]. Moreover, the compound was classed as inactive in [9], in [10], in assay [11], in assay [12], in assay [13] and in assay [14]. Besides, the result in assay [15] and in assay [16] was inactive.
